According to PubChem BioAssay (Tox21):
Inconclusive results are not listed. Activity calls are given as the source filed them. Unless noted, calls follow the shape of the dose curve; as a rule, active = well fitted curve in the direction sought with a large enough effect in the repeat runs; inconclusive = weak or mixed curves; inactive = no such curve, though single readings can be large; an effect the other way counts as inactive or inconclusive.

Key:
[1] = qHTS assay to identify small molecule agonists of the hypoxia (HIF-1) signaling pathway - cell viability counter screen (AID 1224844; calls by dose curve; also: nearly all actives have a fitted effect of over 50% in size)
How it was run: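 Tox21 10K compounds were added to HRE-bla ME-180 cells (0.5% dialyzed FBS) and incubated 17 hrs at 37C; ATP-based CellTiter-Glo luminescence then reported cell viability in the same wells.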

[2] = qHTS assay to identify small molecule agonists of H2AX (AID 1224845; active = well fitted activation curve with a large enough effect in the signal ratio in the repeat runs, not every such curve was filed as active; the % refers to the signal ratio)
How it was run: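 Wild-type CHO-K1 cells plated overnight, then exposed 3 hr at 37C to compounds at 15 concentrations (0.76% DMSO). Lysed, then HTRF anti-pH2AX(S139)-cryptate/anti-H2AX-d2 detection after 24 hr at room temperature; emissions 665 and 620 nm.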

[3] = qHTS assay to identify small molecule agonists of the hypoxia (HIF-1) signaling pathway (AID 1224846; active = well fitted activation curve with a large enough effect in the signal ratio in the repeat runs, not every such curve was filed as active; the % refers to the signal ratio)
How it was run: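 Steps: seed ME-180 HRE-bla cells (2,000/well, 0.5% dialyzed FBS); incubate 5 hrs at 37C; pin-transfer compounds or DMSO; incubate 17 hrs; add LiveBLAzer B/G substrate CCF4-AM; measure reporter activation by FRET.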

[4] = qHTS assay to identify small molecule agonists of H2AX - cell viability counter screen (AID 1224847; calls by dose curve; also: top concentration of the series differs between compounds; nearly all actives have a fitted effect of over 30% in size)
How it was run: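 Counter-screen for viability: CellTiter-Glo ATP luminescence read after 3 h compound treatment (15-point titration, 0.76% DMSO final) of CHO-K1 cells at 37C, with 30 min room-temperature reagent incubation.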

[5] = qHTS RealTime-Glo MT Cell Viability Assay in HepG2 cells - 24 hour (AID 1224867); also: nearly all actives have a fitted effect of over 50% in size
How it was run: (§1)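 HepG2 cells (600/well) were dispensed with RealTime-Glo reagents, incubated 5 h at 37 °C, then treated with compounds in DMSO for up to 40 h. Nonlytic NanoLuc luminescence reflecting viable cells was read at each stated time point.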

[6] = qHTS RealTime-Glo MT Cell Viability Assay in HEK293 cells - 32 hour (AID 1224868); also: top concentration of the series differs between compounds; nearly all actives have a fitted effect of over 50% in size
How it was run: (§2)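 HEK293 cells seeded with NanoLuc/prosubstrate reagent, rested 5 h at 37 C, then dosed and kept at 37 C up to 40 h. Nonlytic real-time luminescence from viable cells read at 0, 8, 16, 24, 32 and 40 h.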

[7] = A CellTox Green Cytotoxicity Assay to monitor cytotoxicity in HEK293 cells - 0 hour (AID 1224869); also: nearly all actives have a fitted effect of over 50% in size
How it was run: (§3)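 Cytotoxicity was tracked continuously in HEK293 cells by a DNA-binding dye excluded from viable cells. Compounds were transferred in DMSO 5 h after seeding; fluorescence was recorded at intervals up to 40 h.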

[8] = qHTS RealTime-Glo MT Cell Viability Assay in HepG2 cells - 40 hour (AID 1224870); also: nearly all actives have a fitted effect of over 50% in size
How it was run: (§4)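 HepG2 cells mixed with RealTime-Glo MT reagents (NanoLuc plus cell-permeant prosubstrate) were seeded at 600 cells/well, incubated 5 h at 37 C/5% CO2, then pinned with compounds in DMSO; nonlytic luminescence tracked viability during 40 h treatment.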

[9] = A CellTox Green Cytotoxicity Assay to monitor cytotoxicity in HEK293 cells - 40 hour (AID 1224871); also: nearly all actives have a fitted effect of over 45% in size
How it was run: as §3

[10] = qHTS RealTime-Glo MT Cell Viability Assay in HEK293 cells - 16 hour (AID 1224872)
How it was run: as §2

[11] = qHTS RealTime-Glo MT Cell Viability Assay in HepG2 cells - 8 hour (AID 1224873); also: nearly all actives have a fitted effect of over 55% in size
How it was run: as §4

[12] = qHTS RealTime-Glo MT Cell Viability Assay in HEK293 cells - 40 hour (AID 1224874); conditions: RealTime-Glo luminescence; max response: active compounds read low; also: nearly all actives have a fitted effect of over 50% in size
How it was run: (§5)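 Nonlytic bioluminescent viability monitoring. HEK293 at 600 cells/well with reagent; 5 h settle; compound transfer by pintool; plates held at 37 C and read at set time points.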

[13] = A CellTox Green Cytotoxicity Assay to monitor cytotoxicity in HEK293 cells - 24 hour (AID 1224875); also: nearly all actives have a fitted effect of over 45% in size
How it was run: as §3

[14] = A CellTox Green Cytotoxicity Assay to monitor cytotoxicity in HepG2 cells - 16 hour (AID 1224876); also: nearly all actives have a fitted effect of over 45% in size
How it was run: (§6)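 Real-time, homogeneous cytotoxicity readout: dead-cell DNA staining by CellTox Green in HepG2 monolayers, fluorescence measured at timed intervals up to 40 h of continuous compound exposure.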

[15] = qHTS RealTime-Glo MT Cell Viability Assay in HepG2 cells - 32 hour (AID 1224877); also: nearly all actives have a fitted effect of over 55% in size
How it was run: as §1

[16] = A CellTox Green Cytotoxicity Assay to monitor cytotoxicity in HepG2 cells - 24 hour (AID 1224878); also: nearly all actives have a fitted effect of over 45% in size
How it was run: as §6

[17] = A CellTox Green Cytotoxicity Assay to monitor cytotoxicity in HepG2 cells - 40 hour (AID 1224879); also: nearly all actives have a fitted effect of over 40% in size
How it was run: as §6

[18] = qHTS RealTime-Glo MT Cell Viability Assay in HEK293 cells - 0 hour (AID 1224880)
How it was run: as §5

[19] = qHTS assay to identify small molecule antagonists of the estrogen related receptor (ERR) signaling pathway from Tox21 library (AID 1224848); also: nearly all actives have a fitted effect of over 50% in size
How it was run: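 Screening used an ERR reporter line supplied by NTP, exposed for 18 h at 37 C to library compounds delivered in DMSO. Signal was luciferase luminescence developed with ONE-Glo at room temperature for 30 min.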

[20] = qHTS assay to identify small molecule agonists of the estrogen related receptor (ERR) signaling pathway from Tox21 library (AID 1224849; calls by dose curve; also: nearly all actives have a fitted effect of over 15% in size); conditions: ERR reporter cell line, ONE-Glo luciferase, 18 h; at 92.4 µM (top of the series) unless noted
How it was run: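 Agonist signal is luciferase luminescence from an ERR reporter cell line treated 18 h at 37 C with DMSO-dissolved compounds, read 30 min after ONE-Glo addition at room temperature.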
% is scaled to controls: 0 for no effect and ±100 for the full control effect.

CC(C)c1ccc2cc(C(C)C)ccc2c1
inactive: outcome [1] | outcome [2] | outcome [3] | Potency [4] | outcome [5] | Potency [6] | outcome [7] | outcome [8] | Potency [9] | Potency [10] | outcome [11] | max response [12] 11.1% | outcome [13] | outcome [14] | outcome [15] | outcome [16] | Potency [17] | Potency [18]

Oc1cn2c(n1)Nc1ccc(Cl)c(Cl)c1C2
inactive: activity change, negative = cytotoxicity [1] -1.47% [at 15.8 µM] | activation (H2AX phosphorylation) [2] -0.0397% [at 31.6 µM] | activation [3] -0.566% [at 15.8 µM] | activity change, negative = cytotoxicity [4] 0.633% [at 31.6 µM] | activity change, negative = cytotoxicity [5] -0.765% [at 15.8 µM] | activity change, negative = cytotoxic [6] 9.1% [at 15.8 µM] | cytotoxicity [7] 0.503% [at 15.8 µM] | activity change, negative = cytotoxic [8] -4.5% [at 15.8 µM] | cytotoxicity increase [9] 2.17% [at 15.8 µM] | activity change, negative = cytotoxicity [10] 6.18% [at 15.8 µM] | viability change, negative = cytotoxic [11] -0.13% [at 15.8 µM] | max response [12] 10.9% | activity change [13] -3.58% [at 15.8 µM] | cytotoxicity increase [14] -4.2% [at 15.8 µM] | activity change, negative = cytotoxic [15] -1.97% [at 15.8 µM] | cytotoxicity [16] -5.44% [at 15.8 µM] | cytotoxicity increase [17] -8.09% [at 15.8 µM] | activity change, negative = cytotoxicity [18] -2.73% [at 15.8 µM]

CC1(C)S[C@@H]2[C@H](N=CN3CCCCCC3)C(=O)N2[C@H]1C(=O)O
inactive: outcome [1] | outcome [2] | outcome [3] | Potency [4] | outcome [5] | Potency [6] | outcome [7] | outcome [8] | Potency [9] | Potency [10] | outcome [11] | max response [12] 6.57% | outcome [13] | outcome [14] | outcome [15] | outcome [16] | Potency [17] | Potency [18]

c1ccc2nccnc2c1
inactive: outcome [1] | outcome [2] | outcome [3] | Potency [4] | outcome [5] | Potency [6] | outcome [7] | outcome [8] | Potency [9] | Potency [10] | outcome [11] | max response [12] 5.36% | outcome [13] | outcome [14] | outcome [15] | outcome [16] | Potency [17] | Potency [18]

CC(CO)c1ccccc1 (centres undefined)
inactive: outcome [1] | outcome [2] | outcome [3] | Potency [4] | outcome [5] | Potency [6] | outcome [7] | outcome [8] | Potency [9] | Potency [10] | outcome [11] | max response [12] -0.132% | outcome [13] | outcome [14] | outcome [15] | outcome [16] | Potency [17] | Potency [18]

COCCc1ccc(OCC2CO2)cc1 (centres undefined)
inactive: outcome [1] | outcome [2] | outcome [3] | Potency [4] | outcome [5] | Potency [6] | outcome [7] | outcome [8] | Potency [9] | Potency [10] | outcome [11] | max response [12] 13.1% | outcome [13] | outcome [14] | outcome [15] | outcome [16] | Potency [17] | Potency [18]

O=C(O)CCSSCCC(=O)O
inactive: outcome [1] | outcome [2] | outcome [3] | Potency [4] | outcome [5] | Potency [6] | outcome [7] | outcome [8] | Potency [9] | Potency [10] | outcome [11] | max response [12] 7.07% | outcome [14] | outcome [15] | outcome [16] | Potency [17] | Potency [18]

O=C(NCCc1c[nH]c2ccccc12)c1cccnc1
inactive: outcome [1] | outcome [2] | outcome [3] | Potency [4] | outcome [5] | Potency [6] | outcome [7] | outcome [8] | Potency [9] | Potency [10] | outcome [11] | max response [12] -11.8% | outcome [13] | outcome [14] | outcome [15] | outcome [16] | Potency [17] | Potency [18]

CCCCCCCCOS(=O)(=O)O
inactive: outcome [1] | outcome [2] | Potency [4] | Potency [19] | activity change, positive = activation [20] 6.25% | outcome [5] | Potency [6] | outcome [7] | outcome [8] | Potency [9] | Potency [10] | outcome [11] | max response [12] 2.61% | outcome [13] | outcome [14] | outcome [15] | outcome [16] | Potency [17] | Potency [18]

On1nnc2ccccc21
inactive: outcome [1] | outcome [2] | outcome [3] | Potency [19] | activity change, positive = activation [20] 9.52% | outcome [5] | Potency [6] | outcome [7] | outcome [8] | Potency [9] | Potency [10] | outcome [11] | max response [12] -15.2% | outcome [13] | outcome [14] | outcome [15] | outcome [16] | Potency [17] | Potency [18]

CC(C)C(=O)OCCc1ccccc1
inactive: outcome [1] | outcome [2] | outcome [3] | Potency [4] | outcome [5] | Potency [6] | outcome [7] | outcome [8] | Potency [10] | max response [12] -2.86% | outcome [14] | outcome [15] | outcome [16] | Potency [17] | Potency [18]

COc1cc(C(=S)N2CCOCC2)cc(OC)c1OC
inactive: outcome [1] | outcome [2] | outcome [3] | Potency [19] | activity change, positive = activation [20] -0.791% [at 42.5 µM] | outcome [5] | Potency [6] | outcome [7] | outcome [8] | Potency [9] | Potency [10] | outcome [11] | max response [12] 4.79% | outcome [14] | outcome [15] | outcome [16] | Potency [17] | Potency [18]
